The supplement of paper PMC8728848
The sample as a whole holds a higher share of the strongest signals than the screen did.

Experiments:
Experiment in all cases: glycan array binding signal (z-score within array); higher = stronger binding
Details in all cases: glycan notation: IUPAC condensed, linker removed
[1] = molecular target: Fuc(a1-2)Gal(b1-3)GlcNAc(b1-3)[Fuc(a1-2)Gal(b1-3)GlcNAc(b1-6)]GalNAc
Method in brief: (§1)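 Arrays were curated from the Consortium for Functional Glycomics database, 3228 in total, and kept only where the protein sequence was available. Binding is expressed as a within-array Z-score. This score was averaged across arrays of the same protein sequence at different concentrations or buffers and across linkers, and negative values can be read as non-binding.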

[2] = molecular target: Fuc(a1-2)Gal(b1-4)[Fuc(a1-3)]GlcNAc(b1-3)Gal(b1-4)[Fuc(a1-3)]GlcNAc
Method in brief: as §1

[3] = molecular target: Fuc(a1-2)[Gal(a1-3)]Gal(b1-3)GlcNAc
Method in brief: as §1

[4] = molecular target: Fuc(a1-2)[Gal(a1-3)]Gal(b1-4)GlcNAc(b1-3)GalNAc
Method in brief: as §1

[5] = molecular target: Gal(a1-3)Gal(b1-4)Glc
Method in brief: as §1

[6] = molecular target: Gal(a1-3)Gal(b1-4)GlcNAc(b1-2)Man(a1-3)[Gal(a1-3)Gal(b1-4)GlcNAc(b1-2)Man(a1-6)]Man(b1-4)GlcNAc(b1-4)GlcNAc
Method in brief: as §1

[7] = molecular target: Gal(a1-4)Gal(b1-3)GlcNAc(b1-2)Man(a1-3)[Gal(a1-4)Gal(b1-3)GlcNAc(b1-2)Man(a1-6)]Man(b1-4)GlcNAc(b1-4)GlcNAc
Method in brief: as §1

[8] = molecular target: Gal(b1-2)Gal
Method in brief: as §1

[9] = molecular target: Gal(b1-3)GalNAc(a1-3)[Fuc(a1-2)]Gal(b1-4)Glc
Method in brief: as §1

[10] = molecular target: Gal(b1-3)GalNAc(b1-3)Gal(a1-4)Gal(b1-4)Glc
Method in brief: as §1

[11] = molecular target: Gal(b1-3)GalNAc(b1-4)Gal(b1-4)Glc
Method in brief: as §1

[12] = molecular target: Gal(b1-3)GlcNAc(b1-3)Gal(b1-3)GlcNAc
Method in brief: as §1

[13] = molecular target: Gal(b1-3)GlcNAc6S
Method in brief: as §1

[14] = molecular target: Gal(b1-3)[Fuc(a1-4)]GlcNAc(b1-2)Man(a1-3)[Gal(b1-3)[Fuc(a1-4)]GlcNAc(b1-2)Man(a1-6)]Man(b1-4)GlcNAc(b1-4)[Fuc(a1-6)]GlcNAc
Method in brief: as §1

[15] = molecular target: Gal(b1-4)GlcNAc(b1-2)Man(a1-6)[GlcNAc(b1-2)Man(a1-3)]Man(b1-4)GlcNAc(b1-4)GlcNAc
Method in brief: as §1

[16] = molecular target: Gal(b1-4)GlcNAc(b1-2)[Gal(b1-4)GlcNAc(b1-4)]Man(a1-3)[GlcNAc(b1-4)][Gal(b1-4)GlcNAc(b1-2)Man(a1-6)]Man(b1-4)GlcNAc(b1-4)GlcNAc
Method in brief: as §1

[17] = molecular target: Gal(b1-4)GlcNAc(b1-3)Gal(b1-4)GlcNAc(b1-2)Man(a1-3)[Gal(b1-4)GlcNAc(b1-3)Gal(b1-4)GlcNAc(b1-2)Man(a1-6)]Man(b1-4)GlcNAc(b1-4)GlcNAc
Method in brief: as §1

[18] = molecular target: Gal(b1-4)GlcNAc(b1-3)Gal(b1-4)GlcNAc(b1-3)Gal(b1-4)GlcNAc(b1-2)Man(a1-3)[Gal(b1-4)GlcNAc(b1-3)Gal(b1-4)GlcNAc(b1-3)Gal(b1-4)GlcNAc(b1-2)Man(a1-6)]Man(b1-4)GlcNAc(b1-4)[Fuc(a1-6)]GlcNAc
Method in brief: as §1

[19] = molecular target: Gal(b1-4)GlcNAc(b1-3)Gal(b1-4)GlcNAc(b1-3)Gal(b1-4)GlcNAc(b1-3)Gal(b1-4)GlcNAc(b1-2)Man(a1-3)[Gal(b1-4)GlcNAc(b1-3)Gal(b1-4)GlcNAc(b1-3)Gal(b1-4)GlcNAc(b1-3)Gal(b1-4)GlcNAc(b1-2)Man(a1-6)]Man(b1-4)GlcNAc(b1-4)GlcNAc
Method in brief: as §1

[20] = molecular target: Gal(b1-4)GlcNAc(b1-3)Gal(b1-4)GlcNAc(b1-3)Gal(b1-4)GlcNAc(b1-3)Gal(b1-4)GlcNAc(b1-2)Man(a1-3)[Gal(b1-4)GlcNAc(b1-3)Gal(b1-4)GlcNAc(b1-3)Gal(b1-4)GlcNAc(b1-3)Gal(b1-4)GlcNAc(b1-2)Man(a1-6)]Man(b1-4)GlcNAc(b1-4)[Fuc(a1-6)]GlcNAc
Method in brief: as §1

[21] = molecular target: Gal(b1-4)GlcNAc(b1-3)Gal(b1-4)GlcNAc(b1-3)Gal(b1-4)GlcNAc(b1-3)Gal(b1-4)GlcNAc(b1-2)[Gal(b1-4)GlcNAc(b1-3)Gal(b1-4)GlcNAc(b1-3)Gal(b1-4)GlcNAc(b1-3)Gal(b1-4)GlcNAc(b1-6)]Man(a1-6)[Gal(b1-4)GlcNAc(b1-3)Gal(b1-4)GlcNAc(b1-3)Gal(b1-4)GlcNAc(b1-3)Gal(b1-4)GlcNAc(b1-2)Man(a1-3)]Man(b1-4)GlcNAc(b1-4)[Fuc(a1-6)]GlcNAc
Method in brief: as §1

[22] = molecular target: Gal(b1-4)GlcNAc(b1-3)Gal(b1-4)GlcNAc(b1-3)Gal(b1-4)GlcNAc(b1-3)Gal(b1-4)GlcNAc(b1-3)Gal(b1-4)GlcNAc(b1-2)Man(a1-3)[Gal(b1-4)GlcNAc(b1-3)Gal(b1-4)GlcNAc(b1-3)Gal(b1-4)GlcNAc(b1-3)Gal(b1-4)GlcNAc(b1-3)Gal(b1-4)GlcNAc(b1-2)Man(a1-6)]Man(b1-4)GlcNAc(b1-4)GlcNAc
Method in brief: as §1

[23] = molecular target: Gal(b1-4)GlcNAc(b1-3)Gal(b1-4)GlcNAc(b1-3)Gal(b1-4)GlcNAc(b1-3)Gal(b1-4)GlcNAc(b1-3)Gal(b1-4)GlcNAc(b1-2)Man(a1-3)[Gal(b1-4)GlcNAc(b1-3)Gal(b1-4)GlcNAc(b1-3)Gal(b1-4)GlcNAc(b1-3)Gal(b1-4)GlcNAc(b1-3)Gal(b1-4)GlcNAc(b1-2)Man(a1-6)]Man(b1-4)GlcNAc(b1-4)[Fuc(a1-6)]GlcNAc
Method in brief: as §1

[24] = molecular target: Gal(b1-4)GlcNAc(b1-3)Gal(b1-4)GlcNAc(b1-3)Gal(b1-4)GlcNAc(b1-3)Gal(b1-4)GlcNAc(b1-3)Gal(b1-4)GlcNAc(b1-2)[Gal(b1-4)GlcNAc(b1-3)Gal(b1-4)GlcNAc(b1-3)Gal(b1-4)GlcNAc(b1-3)Gal(b1-4)GlcNAc(b1-3)Gal(b1-4)GlcNAc(b1-6)]Man(a1-6)[Gal(b1-4)GlcNAc(b1-3)Gal(b1-4)GlcNAc(b1-3)Gal(b1-4)GlcNAc(b1-3)Gal(b1-4)GlcNAc(b1-3)Gal(b1-4)GlcNAc(b1-2)Man(a1-3)]Man(b1-4)GlcNAc(b1-4)[Fuc(a1-6)]GlcNAc
Method in brief: as §1

[25] = molecular target: Gal(b1-4)GlcNAc(b1-3)Gal(b1-4)GlcNAc(b1-3)Gal(b1-4)GlcNAc(b1-3)Gal(b1-4)GlcNAc(b1-3)Gal(b1-4)GlcNAc(b1-3)Gal(b1-4)GlcNAc(b1-2)Man(a1-3)[Gal(b1-4)GlcNAc(b1-3)Gal(b1-4)GlcNAc(b1-3)Gal(b1-4)GlcNAc(b1-3)Gal(b1-4)GlcNAc(b1-3)Gal(b1-4)GlcNAc(b1-3)Gal(b1-4)GlcNAc(b1-2)Man(a1-6)]Man(b1-4)GlcNAc(b1-4)GlcNAc
Method in brief: as §1

[26] = molecular target: Gal3S(b1-4)[Fuc(a1-3)]Glc6S
Method in brief: as §1

[27] = molecular target: Gal4S6S(b1-4)GlcNAc
Method in brief: as §1

[28] = molecular target: Gal6S(b1-3)GlcNAc
Method in brief: as §1

[29] = molecular target: GalNAc(b1-3)Gal(a1-6)Gal(b1-4)Glc
Method in brief: as §1

[30] = molecular target: GalNAc(b1-3)GlcNAc
Method in brief: as §1

[31] = molecular target: GalNAc3S(b1-4)GlcNAc3S
Method in brief: as §1

[32] = molecular target: GlcA(b1-6)Gal
Method in brief: as §1

[33] = molecular target: GlcNAc(a1-4)Gal(b1-4)GlcNAc(b1-3)Gal(b1-4)GlcNAc(b1-3)Gal(b1-4)GlcNAc
Method in brief: as §1

[34] = molecular target: GlcNAc(b1-6)Gal(b1-4)GlcNAc
Method in brief: as §1

[35] = molecular target: GlcNAc(b1-6)GalNAc
Method in brief: as §1

[36] = molecular target: Kdn(a2-3)Gal(b1-3)GlcNAc
Method in brief: as §1

[37] = molecular target: Kdn(a2-3)Gal(b1-4)GlcNAc
Method in brief: as §1

[38] = molecular target: Man(a1-2)Man(a1-3)[Man(a1-2)Man(a1-6)]Man
Method in brief: as §1

[39] = molecular target: Neu5Ac(a2-3)Gal(b1-4)GlcNAc(b1-3)Gal(b1-4)GlcNAc(b1-3)GalNAc
Method in brief: as §1

[40] = molecular target: Neu5Ac(a2-3)Gal(b1-4)[Fuc(a1-3)]GlcNAc(b1-3)Gal
Method in brief: as §1

[41] = molecular target: Neu5Ac(a2-3)Gal(b1-4)[Fuc(a1-3)]GlcNAc(b1-3)Gal(b1-4)GlcNAc
Method in brief: as §1

[42] = molecular target: Neu5Ac(a2-3)Gal(b1-4)[Fuc(a1-3)]GlcNAc(b1-6)[Gal(b1-3)]GalNAc
Method in brief: as §1

[43] = molecular target: Neu5Ac(a2-3)[GalNAc(b1-4)]Gal(b1-4)Glc
Method in brief: as §1

[44] = molecular target: Neu5Ac(a2-6)Gal(b1-3)GlcNAc(b1-3)[Gal(b1-4)GlcNAc(b1-6)]Gal(b1-4)Glc
Method in brief: as §1

[45] = molecular target: Neu5Ac(a2-6)Gal(b1-4)GlcNAc(b1-2)Man(a1-3)[Man(a1-6)]Man(b1-4)GlcNAc(b1-4)GlcNAc
Method in brief: as §1

[46] = molecular target: Neu5Ac(a2-6)Gal(b1-4)GlcNAc(b1-3)[Neu5Ac(a2-6)Gal(b1-4)GlcNAc(b1-6)]GalNAc
Method in brief: as §1

[47] = molecular target: Neu5Ac(a2-6)Gal(b1-4)GlcNAc(b1-6)[Gal(b1-3)GlcNAc(b1-3)]Gal(b1-4)Glc
Method in brief: as §1

[48] = molecular target: Neu5Ac(a2-6)GalNAc(b1-4)GlcNAc
Method in brief: as §1

[49] = molecular target: Neu5Gc(a2-6)GalNAc
Method in brief: as §1

B1: Epa9 (Candida glabrata), CAGL0A01386g (protein)
chain: MGSSHHHHHHSSGLVPRGSHMDITPFAHYPRPEGCSSPPNAVSVGLHMDLYNYPYLYVKNPRTGFTNDTDSDADGETDGDSAGGIEGRAGQCWNPEYQDPNFPRYGYKKYGSFGSSDHVNGKISWDHNEFKEGCKPIMARLPTAYNYPAKITFSNFTMVLSGYFKPKSTGLYKFEIHADDFILFNFGSKNAFECCNREESIDNFGPYVAYAMWPNEADQELEVYLFEDSYYPIRLFYNNRDYHSKFMVGFYPPNTEEITYDFDGYLYMLDDTGNECKDSIRYKTVCDD
glycan array binding signal (z-score) [1]: -0.296 | glycan array binding signal (z-score) [2]: -0.521 | glycan array binding signal (z-score) [3]: -0.32 | glycan array binding signal (z-score) [4]: -0.304 | glycan array binding signal (z-score) [5]: 0.746 | glycan array binding signal (z-score) [6]: 4.07 | glycan array binding signal (z-score) [7]: 4.05 | glycan array binding signal (z-score) [8]: 0.38 | glycan array binding signal (z-score) [9]: 1.58 | glycan array binding signal (z-score) [10]: 1.98 | glycan array binding signal (z-score) [11]: 4.13 | glycan array binding signal (z-score) [12]: -0.11 | glycan array binding signal (z-score) [13]: -0.028 | glycan array binding signal (z-score) [14]: -0.377 | glycan array binding signal (z-score) [15]: 0.1 | glycan array binding signal (z-score) [16]: 1.34 | glycan array binding signal (z-score) [17]: 1.3 | glycan array binding signal (z-score) [18]: 3.45 | glycan array binding signal (z-score) [19]: 4.82 | glycan array binding signal (z-score) [20]: 4.74 | glycan array binding signal (z-score) [21]: 5.31 | glycan array binding signal (z-score) [22]: 5.73 | glycan array binding signal (z-score) [23]: 5.38 | glycan array binding signal (z-score) [24]: 6.29 | glycan array binding signal (z-score) [25]: 4.6 | glycan array binding signal (z-score) [26]: -0.318 | glycan array binding signal (z-score) [27]: -0.491 | glycan array binding signal (z-score) [28]: -0.361 | glycan array binding signal (z-score) [29]: -0.468 | glycan array binding signal (z-score) [30]: -0.486 | glycan array binding signal (z-score) [31]: -0.441 | glycan array binding signal (z-score) [32]: -0.198 | glycan array binding signal (z-score) [33]: -0.462 | glycan array binding signal (z-score) [34]: 0.361 | glycan array binding signal (z-score) [35]: -0.467 | glycan array binding signal (z-score) [36]: -0.454 | glycan array binding signal (z-score) [37]: -0.394 | glycan array binding signal (z-score) [38]: -0.635 | glycan array binding signal (z-score) [39]: -0.387 | glycan array binding signal (z-score) [40]: -0.474 | glycan array binding signal (z-score) [41]: -0.253 | glycan array binding signal (z-score) [42]: -0.217 | glycan array binding signal (z-score) [43]: -0.447 | glycan array binding signal (z-score) [44]: 0.392 | glycan array binding signal (z-score) [45]: -0.06 | glycan array binding signal (z-score) [46]: -0.357 | glycan array binding signal (z-score) [47]: -0.304 | glycan array binding signal (z-score) [48]: -0.519 | glycan array binding signal (z-score) [49]: -0.467
